Assay outcomes deposited in PubChem BioAssay by Sanford-Burnham Center for Chemical Genomics.
In the library only some 31% were active in any assay of this set; here they are far more common.
CYP2C9 activ: activators of human CYP2C9 | recombinant CYP2C9, luciferin-H conversion, luminescence; active compounds read high; factor 1 = untreated enzyme, 0 = blocked | activation factor at 5 µM | hit rate 1.4% among 96,000;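 active = activation factor of 2 or more for CYP2C9 at a 5 µM dose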;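 also: 0 = sulfaphenazole-blocked wells and 1 = vehicle-only wells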
CYP2C19 activ: activators of human cytochrome P450 2C19 | P33261 | recombinant CYP2C19, luciferin-H EGE luminescence; active compounds read high; 0 = fully inhibited enzyme, 1 = untreated enzyme | activation factor at 5 µM | 96,000 tested, under 10 active;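 active = activation factor of at least 2 at 5 µM in the primary screen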;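 also: 0 = wells with 2.5 mM tranylcypromine and 1 = vehicle-only wells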
Target sequence (P33261 whole entry, looked up): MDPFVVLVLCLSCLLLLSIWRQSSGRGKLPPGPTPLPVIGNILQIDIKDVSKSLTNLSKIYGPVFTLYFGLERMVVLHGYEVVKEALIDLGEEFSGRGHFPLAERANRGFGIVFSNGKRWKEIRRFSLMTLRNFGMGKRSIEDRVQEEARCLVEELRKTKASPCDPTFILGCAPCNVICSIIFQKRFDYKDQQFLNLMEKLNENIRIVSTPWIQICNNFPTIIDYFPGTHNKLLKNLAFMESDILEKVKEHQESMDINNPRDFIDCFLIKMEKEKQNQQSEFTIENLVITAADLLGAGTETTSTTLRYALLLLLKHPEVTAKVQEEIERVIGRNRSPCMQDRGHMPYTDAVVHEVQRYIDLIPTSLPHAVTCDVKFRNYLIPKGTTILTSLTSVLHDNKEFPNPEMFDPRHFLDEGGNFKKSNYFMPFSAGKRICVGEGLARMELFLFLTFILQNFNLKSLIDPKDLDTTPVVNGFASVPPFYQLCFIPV
CYP2C19 inhib: inhibitors of human CYP2C19; inhibition, % at 5 µM; CYP2C19 Supersomes, luciferin-H EGE luminescence, 30 min; AID 778; P33261; hit rate 21% among 96,000;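 active = CYP2C19 inhibition above a set limit at 5 µM in the primary screen, cut at about 50% in these data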;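 also: plate controls were negative control wells for no effect and 2.5 mM tranylcypromine positive control for full effect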
CYP2C9 inh: human CYP2C9 inhibition. inhibition, % at 5 µM. P11712. hit rate 20% among 96,000. CYP2C9 Supersomes, luciferin-H conversion, luminescence. AID 777;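 active = blocking of liver enzyme CYP2C9 beyond about 50% at 5 µM, limit read from the data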
Active calls of the source: *.

SMILES	CYP2C9 activ	CYP2C19 activ	CYP2C19 inhib	CYP2C9 inh
CC(=O)c1ccc(N2CCN(C(=O)C3CCCN(S(=O)(=O)c4cnc[nH]4)C3)CC2)cc1 (stereo not given)	0.9	0.9	12	12
COc1ccc(N(C(=O)c2ccc(F)cc2)C2=CC3CCC(C2)N3C)cc1 (stereo not given)	0.9	1.4	-35	12
CN(C)c1ccc(/C=C/c2cc[n+](C)cc2)cc1	1	1	0	0
CN(C)S(=O)(=O)N1CCN(C(=O)c2cccs2)CC1	1.1	0.2	76*	-8
Cc1nn(-c2ccccc2)c(Cl)c1C1C(C#N)=C(N)OC2=C1C(=O)CCC2 (stereo not given)	0.2	0.1	91*	76*
COc1ccc(-n2c(Cc3cccn3C)nnc2SCC(=O)Nc2nccs2)cc1	0.4	0.2	78*	58*
COc1ccccc1N1CCN(C(=O)c2cc3cc(Br)ccc3oc2=O)CC1	0.9	0.4	59*	14
CCOC(=O)c1ccc(NC(=O)C(=O)NCC2CCCO2)cc1 (stereo not given)	0.8	0.8	18	16
COc1ccc2oc(-c3ccc(C)c(NC(=O)c4ccc(N5CCOCC5)c([N+](=O)[O-])c4)c3)nc2c1	0.7	1	0	25
N/C(=N\c1nc2c(c(=O)[nH]1)CCCC2)Nc1ccccc1Sc1ccccc1	0.4	0.5	46	63*
O=[N+]([O-])c1ccc(N/N=C/c2cn(-c3ccccc3)nc2-c2ccccc2)cc1	0.7	0.9	10	26
Cc1cc(C(F)F)n2ncc(C(=O)N3CCc4ccccc4C3)c2n1	1.9	0.2	84*	-91
CCOc1ccccc1C(=O)N1CCC(n2nnc3cc(C(F)(F)F)ccc32)CC1	0.5	0.3	68*	53*
COc1cccc(CSc2nnc(C(F)(F)F)n2Cc2ccc(F)cc2)c1	0.4	0.6	39	61*
COc1ccc(C(C)=O)cc1COC(=O)c1cc(C)oc1C	0.3	0.4	61*	66*
O=C(Cc1ccccc1)N1CCN(C(=O)c2cccs2)CC1	0.8	0.2	81*	23
COc1ccc(-n2c(Cc3cccn3C)nnc2SCC(=O)N2CCOCC2)cc1	1	1	-4	3
COCn1c(-c2cccc(Br)c2)nc2ccccc21	0.3	0.1	86*	69*
CS(=O)(=O)N(CC(=O)NCCSc1ccccc1)c1ccc2c(c1)OCO2	0.4	0.2	76*	64*
Cc1ccc2c(c1)N(CC(=O)N(Cc1ccc3c(c1)OCO3)CC1CCCO1)C(=O)C(C)O2 (stereo not given)	0.7	0.5	46	33
CC(CN1CCCCC1)OC(=O)C(C)(c1ccccc1)c1ccccc1 (stereo not given)	0.3	0.5	54*	68*
CCC1CCCCN1C(=O)CCCOc1ccccc1 (stereo not given)	0.9	0.5	50*	9
CCOC(=O)Cn1c(=O)c2c(nc3n2CCCCN3c2ccc(C)cc2)n(C)c1=O	1	1	-2	2
COCC(C)NC(=O)c1cc(-c2ccc(O)cc2)on1 (stereo not given)	2.4*	0.9	11	-138
COc1cc(C2NC(=O)NC(C)=C2C(=O)OC2CCCCC2)cc(Br)c1O (stereo not given)	0	0.2	79*	96*
SMILES	CYP2C9 activ	CYP2C19 activ	CYP2C19 inhib	CYP2C9 inh
O=C(OCC(=O)c1cccs1)c1ccc(NC(=O)c2ccco2)cc1	0.9	0.8	21	12
Cc1ccc(-c2nnc(Cc3ccc(Cl)cc3)o2)cc1	0.7	0.6	38	34
COc1ccc(-c2nc(C#N)c(NCc3ccccc3Cl)o2)cc1OC	0.5	0.9	12	47
CCOC(=O)/C=C1\SCC(=O)N1CCOc1cccc(Br)c1	0.2	0.2	82*	80*
CCOc1ccc(CCNC(=O)Cn2c(-c3nonc3N)nc3ccccc32)cc1OCC	0.3	0.6	45	70*
CN(CC(=O)NCCC1=CCCCC1)S(=O)(=O)c1ccc2c(c1)CCC(=O)N2	0.7	1	4	32
CC(=O)Nc1ccc(S(=O)(=O)NC2(C(F)(F)F)C(=O)Nc3c2c(=O)n(C)c(=O)n3C)cc1 (stereo not given)	1.1	0.7	26	-7
C#CC(=O)N(c1cccc(OC)c1)C(C(=O)NC1CCCC1)c1cccs1 (stereo not given)	0.8	0.4	57*	24
CCCSc1nnc2n(C)c(=O)c3c4c(sc3n12)CCC4	0.4	0.5	53*	61*
CC1CC(C)CN(CCCNC(=O)Cc2c(C(=O)O)n(C)c3ccccc23)C1 (stereo not given)	0.9	1	-1	5
COc1ccc(C(=O)/C=C2\NCC3c4ccccc4CCN3C2=O)cc1 (stereo not given)	1.2	1	-1	-20
Cc1ccc(O)c(CC(C)C)n1	1	1	-1	0
COc1ccccc1N1CCN(C(c2cc3cc(C)ccc3[nH]c2=O)c2nnnn2C2CCCC2)CC1 (stereo not given)	1.2	0.8	24	-18
COc1cc(NC(=O)Cc2ccccc2)cc(OC)c1	0.6	0.1	94*	38
CN(C)S(=O)(=O)c1ccc(Oc2ccccc2)cc1	0.4	0.5	48	58*
COc1ccc(S(=O)(=O)N(C)C2CCN(C)CC2)cc1	1	0.8	20	0
COC(=O)c1ccc(COc2ccccc2/C=N/NS(=O)(=O)c2ccccc2)cc1	0.8	0.9	7	23
Cc1oc(C)c2c(=O)ccc3c(c12)OC(N)=C(C#N)C3c1ccc(F)cc1 (stereo not given)	0.7	0.5	50*	35
CCOC(=O)C1CCCN(C(=O)c2ccco2)C1 (stereo not given)	0.7	0.6	37	26
COc1ccc(C(=O)NC(=O)COC(=O)C2COc3ccccc3O2)cc1 (stereo not given)	0.7	1.1	-14	31
Cc1noc(C)c1S(=O)(=O)Nc1ccc(C(=O)N2CCCCC2)cc1	0.5	0.8	23	52*
O=C(c1csc2ccccc12)N1CCN(c2ccccn2)CC1	1.2	0.6	40	-15
CN1CCN(C(=O)c2ccccc2-c2ccccc2C(=O)O)CC1	1.2	1.2	-16	-21
CNCc1ccc(OCc2ccccc2)c(OC)c1	1	0.7	33	3
COc1ccc(C(=O)c2no[n+]([O-])c2C(=O)c2ccc(OC)cc2)cc1	1	0.6	44	-4
O=C(CN1C(=O)NC2(CCCc3ccccc32)C1=O)NCc1ccco1 (stereo not given)	0.2	1	-1	78*
CC(=O)Nc1nc(C)nc(-c2ccccc2)c1C(C)=O	1.1	1.1	-9	-6
Cc1ccc(Cl)cc1N1CCN(C(=O)CCC(=O)O)CC1	1.1	1.1	-14	-8
Cn1c(SCc2ccc(Br)cc2)nnc1-c1cccs1	0.2	0	97*	76*
